One test relates to CAOV3. Nature of the test: Primary qHTS to identify gynecologic anti-cancer compounds using libraries of approved drugs and bioactive compounds (AID 1345084). Note: nearly all actives have a fitted effect of over 55% in size. Conditions: Gynecologic cancer cell panel viability, ATPlite luminescence, 48 h; series mostly up to 57.5 µM. The essentials:
(§1)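 ATP-based viability (ATPlite), 1,000 cells/well, 16 h pre-incubation, 48 h compound at 37 C, 5% CO2, 15 min RT before read.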
For orientation: In qHTS, concentration-response curves come from the screen itself.

In a further test the test system is CASKI. The description is as above. Conditions: Gynecologic cancer cell panel viability, ATPlite luminescence, 48 h; series mostly up to 57.5 µM. The essentials: as §1
For a further test, the system named is Es-2. The description is as above. Conditions: Gynecologic cancer cell panel viability, ATPlite luminescence, 48 h; series mostly up to 57.5 µM. In outline: as §1
(Cellular ATP, detected with luciferase, serves as a proxy for viable cell number.)

In a further test the test system is HeLa. The description is as above. Conditions: Gynecologic cancer cell panel viability, ATPlite luminescence, 48 h; series mostly up to 57.5 µM. The essentials: as §1
For the next test, the system named is Hek293T. Described as above. Conditions: Gynecologic cancer cell panel viability, ATPlite luminescence, 48 h, control line for the selectivity index; series mostly up to 57.5 µM. The essentials:
as §1

The next test relates to JEG-3. The test is described as above. Conditions: Gynecologic cancer cell panel viability, ATPlite luminescence, 48 h; series mostly up to 57.5 µM. In outline:
as §1

For a further test, the system named is OV90. Described as above. Conditions: Gynecologic cancer cell panel viability, ATPlite luminescence, 48 h; series mostly up to 57.5 µM. In outline:
as §1

The next test concerns SKOV3. The description is as above. Conditions: Gynecologic cancer cell panel viability, ATPlite luminescence, 48 h; series mostly up to 57.5 µM. The essentials:
as §1

The next test relates to Tov-21-G. The test is described as above. Conditions: Gynecologic cancer cell panel viability, ATPlite luminescence, 48 h; series mostly up to 57.5 µM. The essentials: as §1
The next test deals with Tov112D. Described as above. Conditions: Gynecologic cancer cell panel viability, ATPlite luminescence, 48 h; series mostly up to 57.5 µM. The essentials: as §1
The subject of a further test is PA-1. The test is described as above. Conditions: Gynecologic cancer cell panel viability, ATPlite luminescence, 48 h; series mostly up to 57.5 µM. The essentials: as §1
The nature of test [1]: qHTS assay to identify inhibitors of the type 1 interferon - major histocompatibility complex class I in skeletal muscle: Counter screen cell viability and HiBit confirmation (AID 1347412). Note: nearly all actives have a fitted effect of over 60% in size. Conditions: iHSKM muscle cells + IFN-b, HiBiT or CellTiter-Glo, 24 h. In outline:
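After 24 h with human IFN-beta (4 ng/ml) and compound titrations (top 46 uM final, 1:3, 12 points), HLA-B HiBit myoblasts were lysed for either Nano-Glo HiBiT luminescence or CellTiter Glo viability on paired plates.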

In PubChem BioAssay (NCATS) one finds Potency data, which are given here for 18 molecules.

Each structure is given as a SMILES string. Results filed as inconclusive are left out. A number with no mark means an inactive call. The source made the active and inactive calls. Calls come from the whole dose curve; as a rule, active = well fitted curve in the direction sought with a large enough effect; inconclusive = small, poorly fitted or top-dose-only effect, or another doubt; inactive = no such curve, though single readings can be large; an effect the other way counts as inactive or inconclusive.
Potency is the fitted concentration of half-maximal effect.

`C=C[C@](C)(CC/C=C(\C)C(=O)O)O[C@@H]1OC[C@H](O)[C@H](O)[C@H]1O`: the Potency entry in the test on CAOV3, with CASKI, with Es-2, with HeLa, in the test with Hek293T and with JEG-3 was “inactive” each time. In addition, the Potency result in the test on OV90, in the test with SKOV3, with Tov-21-G and in the test with Tov112D was “inactive” each time.

With `CC1(C)CC[C@]2(C(=O)O)CC[C@]3(C)C(=CCC4[C@@]5(C)CCC(O[C@@H]6OC[C@H](O)[C@H](O)[C@H]6O[C@@H]6O[C@H](CO)[C@@H](O)[C@H](O)[C@H]6O)[C@@](C)(CO)C5CC[C@]43C)[C@@H]2C1` (stereo partly specified), the Potency result in the test on CAOV3, in the test with CASKI, with Es-2, in the test with HeLa, in the test with Hek293T and with JEG-3 was “inactive” throughout. In addition, the Potency result in the test on OV90, in the test on SKOV3, in the test with Tov-21-G and in the test on Tov112D was “inactive” each time.

On to `CC(C)=CCC[C@](C)(O[C@@H]1O[C@H](CO[C@@H]2OC[C@@H](O)[C@H](O)[C@H]2O)[C@@H](O)[C@H](O)[C@H]1O)[C@H]1CC[C@]2(C)[C@@H]1[C@H](O)C[C@@H]1[C@@]3(C)CC[C@H](O[C@@H]4O[C@H](CO)[C@@H](O)[C@H](O)[C@H]4O[C@@H]4O[C@H](CO)[C@@H](O)[C@H](O)[C@H]4O)C(C)(C)[C@@H]3CC[C@]12C`, for which the Potency entry in the test on CAOV3, with CASKI, with Es-2, with HeLa, in the test on Hek293T and with JEG-3 was “inactive” in each case. Moreover, the Potency entry in the test with OV90, in the test with SKOV3, in the test on Tov-21-G and in the test with Tov112D was “inactive” in each case.

For `COc1cc(N2CCC(O)CC2)ccc1Nc1cc(Nc2ccccc2S(=O)(=O)C(C)C)c2cc[nH]c2n1`, the Potency entry with CAOV3, in the test on CASKI, in the test with Es-2, in the test on HeLa, in the test with Hek293T and in the test on JEG-3 was “inactive” throughout. Further, the Potency result in the test on OV90, with SKOV3, in the test on Tov-21-G and in the test on Tov112D was “inactive” throughout.

As for `CC1(C)OC(=O)C(OCC2CC2)=C1c1ccc(S(C)(=O)=O)cc1`, the Potency result in the test on CAOV3, with CASKI, in the test with Es-2, in the test with HeLa, in the test on Hek293T and in the test on JEG-3 was “inactive” throughout. The Potency result in the test on OV90, in the test on PA-1, in the test on Tov-21-G and in the test on Tov112D was “inactive” each time.

Consider `COC(=O)[C@@]1(O)C=CC[C@@H]2[C@@]3(C)C[C@@H](c4ccoc4)OC(=O)[C@H]3CC[C@]21C`, for which the Potency result in the test with CAOV3, in the test with CASKI, with Es-2, in the test on HeLa, in the test on Hek293T and in the test on JEG-3 was “inactive” in each case. Further, the Potency entry in the test with OV90, in the test on SKOV3, in the test with Tov-21-G and in the test with Tov112D was “inactive” throughout.

For `Cc1nn(C)c2c1C(c1ccc(C(F)(F)F)cc1)C(C#N)=C(N)O2` (stereo unspecified), the Potency result in the test with CAOV3, with CASKI, with Es-2, in the test on HeLa, with Hek293T and with JEG-3 was “inactive” in each case. In addition, the Potency result in the test on OV90, in the test on PA-1, with Tov-21-G and in the test on Tov112D was “inactive” each time.

On to `COc1cc(C(C)=O)ccc1O[C@@H]1O[C@H](CO[C@@H]2O[C@@H](C)[C@H](O)[C@@H](O)[C@H]2O)[C@@H](O)[C@H](O)[C@H]1O`, for which the Potency result in the test with CAOV3, in the test on CASKI, in the test with Es-2, with HeLa, in the test on Hek293T and in the test on JEG-3 was “inactive” throughout. Also, the Potency entry in the test on OV90, in the test with Tov-21-G and in the test on Tov112D was “inactive” throughout.

For `C[C@H]1[C@H](C)CC[C@]2(C(=O)O)CC[C@]3(C(=O)O)C(=CCC4[C@@]5(C)CC[C@H](O[C@@H]6O[C@H](C)[C@@H](O)[C@H](O)[C@H]6O)C(C)(C)C5CC[C@]43C)[C@H]12` (stereo partly specified), the Potency entry with CAOV3, in the test on CASKI, in the test on Es-2, with HeLa, in the test on Hek293T and in the test on JEG-3 was “inactive” each time. For the same molecule, the Potency result with OV90, with PA-1, in the test with Tov-21-G and in the test on Tov112D was “inactive” each time.

Regarding `Oc1ccc([C@H]2COc3cc(O)ccc3C2)cc1`, the Potency result in the test on CAOV3, with CASKI, with Es-2, in the test with Hek293T, in the test on JEG-3 and in the test with OV90 was “inactive” in each case. In addition, the Potency entry with PA-1, with SKOV3, with Tov-21-G and with Tov112D was “inactive” each time.

`CCOC(=O)c1ccnc(CNCC(=O)N(CC)CCN(C)C)c1`: the Potency entry with CASKI, with Es-2, in the test with HeLa, in the test on Hek293T, in the test on JEG-3 and with OV90 was “inactive” throughout. For the same molecule, the Potency entry in the test on PA-1, with SKOV3, with Tov-21-G and with Tov112D was “inactive” in each case.

On to `Cc1nnc(C(C)C)n1C1CC2CCC(C1)N2CCC(NC(=O)C1CCC(F)(F)CC1)c1ccccc1` (stereo unspecified), for which the Potency entry in the test on CAOV3, in the test on CASKI, in the test with Es-2, in the test with HeLa, in the test on JEG-3 and in the test with OV90 was “inactive” in each case. Besides, the Potency entry in the test with PA-1, in the test on SKOV3, with Tov-21-G and in the test with Tov112D was “inactive” in each case.

On to `CC[C@@H](c1ccc(F)c(F)c1)n1c(C(=O)OC)c(-c2ccno2)[nH]c1=S`, for which the Potency entry in the test with CAOV3, in the test with HeLa, in the test with Hek293T, in the test with JEG-3, in the test with OV90 and with PA-1 was “inactive” each time. In addition, the Potency result in the test on Tov-21-G and with Tov112D was “inactive” throughout.

With `COc1cc(N2CCC(N(C)C)CC2)ccc1Nc1ncc(Cl)c(Nc2ccccc2P(C)(C)=O)n1`, the Potency is 3.55 µM (active) with CAOV3; 7.08 µM (active) in the test on CASKI; 11.2 µM (active) in the test on Es-2; 3.16 µM (active) with HeLa; 10 µM (active) in the test with Hek293T; 1.58 µM (active) with OV90. In addition, the Potency in the test on PA-1 was 8.91 µM (active); in the test on SKOV3, 3.55 µM (active); in the test on Tov-21-G, 7.08 µM (active); with Tov112D, 10 µM (active); in test [1] (HiBiT) it was 3.13 µM (active).

As for `CC(C)Nc1cc(-c2c[nH]c(C(=O)N[C@H](CO)c3cccc(Cl)c3)c2)c(Cl)cn1`, the Potency entry in the test with CAOV3, with CASKI, in the test on HeLa, in the test with Hek293T, with JEG-3 and with SKOV3 was “inactive” in each case. The Potency entry in the test on Tov112D is “inactive”.

On to `Cc1cc(Nc2ncc(Cl)c(Nc3ccccc3S(=O)(=O)C(C)C)n2)c(OC(C)C)cc1C1CCNCC1`, for which the Potency entry with CAOV3, in the test with CASKI, in the test on Es-2, with HeLa, with Hek293T and with JEG-3 was “inactive” each time. For the same molecule, the Potency entry with PA-1, in the test with Tov-21-G and in the test on Tov112D was “inactive” each time. In test [1] (Viability), the Potency is 27.9 µM (active).

Regarding `Cc1ccc(C(=O)Nc2ccc(Oc3cc4cnn(C)c4cc3-c3cn[nH]c3)c(F)c2)c(=O)n1-c1ccc(F)cc1`, the Potency in the test with CAOV3 was 8.91 µM (active). Moreover, the Potency result in the test with Es-2 is “inactive”.

As for `O=C(c1ccc(F)cc1)C1CCN(CCn2c(=O)nc3n(c2=O)CCCC3)CC1`, the Potency entry in the test on CAOV3, with Es-2, in the test on HeLa, in the test on Hek293T, with JEG-3 and in the test on OV90 was “inactive” each time. Also, the Potency entry in the test on PA-1, with Tov-21-G and in the test on Tov112D was “inactive” each time.
